Measured values as given in the supplement of paper PMC10849652.
About 8,800 targets were measured; listed, in parts, are those with a hit and a random draw of the rest. About 0.5% of all pairs of compound and target were hits.

The targets below were run with O=C1NC(=O)C(c2cnc3ccccn23)=C1c1cn2c3c(cc(F)cc13)CN(C(=O)N1CCCCC1)CC2 (assay: log2 fold change, soluble protein after heating vs DMSO (PISA); higher = thermal stabilisation; K562 lysate, 10 uM; active = over 0.2 and 3.5 SD of the protein, either way, in both replicates (recomputed)).
Procedure, shortened: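 Values give the log-two fold change in thermal stability against solvent controls, from duplicates. Crude K562 extract at 1 mg/mL protein, made by dounce homogenisation in PBS pH 7.4 with 1 mM MgCl2, was treated with 10 μM compound for 30 min. After 3 min heating across 48°C-58°C, aliquots were pooled, adjusted to 0.5% NP-40 at 4°C and centrifuged at 21,000xg for 90 min. The supernatant was measured by TMTpro 16plex LC-MS/MS with channel sums equalised.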

Sequence of UniProt Q5T5U3 (Q5T5U3 whole entry, looked up): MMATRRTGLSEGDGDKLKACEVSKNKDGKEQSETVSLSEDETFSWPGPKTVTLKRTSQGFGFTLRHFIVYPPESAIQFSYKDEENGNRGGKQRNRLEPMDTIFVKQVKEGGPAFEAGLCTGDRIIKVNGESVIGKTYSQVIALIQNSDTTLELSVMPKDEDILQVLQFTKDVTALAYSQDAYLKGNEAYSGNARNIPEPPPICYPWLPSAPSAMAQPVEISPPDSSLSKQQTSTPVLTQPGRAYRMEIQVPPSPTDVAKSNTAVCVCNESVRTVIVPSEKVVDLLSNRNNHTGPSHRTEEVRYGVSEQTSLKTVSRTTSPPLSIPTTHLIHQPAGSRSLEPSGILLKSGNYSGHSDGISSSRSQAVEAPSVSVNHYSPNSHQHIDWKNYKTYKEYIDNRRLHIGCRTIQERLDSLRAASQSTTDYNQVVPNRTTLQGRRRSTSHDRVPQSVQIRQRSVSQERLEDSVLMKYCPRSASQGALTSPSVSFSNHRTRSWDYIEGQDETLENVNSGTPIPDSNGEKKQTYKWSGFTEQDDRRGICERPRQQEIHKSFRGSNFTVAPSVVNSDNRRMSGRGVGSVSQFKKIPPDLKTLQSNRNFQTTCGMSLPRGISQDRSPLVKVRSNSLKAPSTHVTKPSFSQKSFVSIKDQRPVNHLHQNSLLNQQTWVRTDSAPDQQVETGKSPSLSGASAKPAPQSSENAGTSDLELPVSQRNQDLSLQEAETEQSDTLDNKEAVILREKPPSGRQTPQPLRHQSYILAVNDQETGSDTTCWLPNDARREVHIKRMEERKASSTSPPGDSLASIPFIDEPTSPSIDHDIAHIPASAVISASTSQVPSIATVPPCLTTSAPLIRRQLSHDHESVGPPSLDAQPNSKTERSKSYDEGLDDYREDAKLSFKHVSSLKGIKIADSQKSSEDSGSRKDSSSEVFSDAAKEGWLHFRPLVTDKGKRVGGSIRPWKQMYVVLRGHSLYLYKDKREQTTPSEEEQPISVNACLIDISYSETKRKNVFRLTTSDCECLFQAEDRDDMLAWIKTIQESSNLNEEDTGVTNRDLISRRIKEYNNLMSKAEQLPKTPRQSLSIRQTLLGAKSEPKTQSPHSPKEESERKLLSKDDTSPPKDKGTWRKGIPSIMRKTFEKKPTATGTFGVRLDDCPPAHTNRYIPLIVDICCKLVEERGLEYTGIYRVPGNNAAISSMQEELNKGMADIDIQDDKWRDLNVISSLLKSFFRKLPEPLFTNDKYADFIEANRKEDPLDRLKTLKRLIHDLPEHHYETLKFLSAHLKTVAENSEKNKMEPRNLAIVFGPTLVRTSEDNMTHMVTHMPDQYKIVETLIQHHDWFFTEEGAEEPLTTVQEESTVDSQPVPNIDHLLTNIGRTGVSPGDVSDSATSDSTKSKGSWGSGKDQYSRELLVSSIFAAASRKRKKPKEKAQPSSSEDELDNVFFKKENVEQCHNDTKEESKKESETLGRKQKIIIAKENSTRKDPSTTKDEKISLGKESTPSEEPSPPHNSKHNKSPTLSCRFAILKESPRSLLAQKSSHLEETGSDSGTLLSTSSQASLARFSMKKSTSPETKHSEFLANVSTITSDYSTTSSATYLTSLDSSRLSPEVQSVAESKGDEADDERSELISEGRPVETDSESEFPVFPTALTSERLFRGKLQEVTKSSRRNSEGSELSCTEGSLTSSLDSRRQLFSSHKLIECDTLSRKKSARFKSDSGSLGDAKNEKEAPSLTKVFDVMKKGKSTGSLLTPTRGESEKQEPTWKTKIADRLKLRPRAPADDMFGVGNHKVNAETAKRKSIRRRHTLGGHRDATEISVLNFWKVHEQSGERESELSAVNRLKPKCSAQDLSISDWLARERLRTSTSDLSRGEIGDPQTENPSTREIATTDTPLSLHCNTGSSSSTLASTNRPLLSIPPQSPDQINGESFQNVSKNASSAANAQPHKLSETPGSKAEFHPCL
Sequence of UniProt P00568 (P00568 whole entry, looked up): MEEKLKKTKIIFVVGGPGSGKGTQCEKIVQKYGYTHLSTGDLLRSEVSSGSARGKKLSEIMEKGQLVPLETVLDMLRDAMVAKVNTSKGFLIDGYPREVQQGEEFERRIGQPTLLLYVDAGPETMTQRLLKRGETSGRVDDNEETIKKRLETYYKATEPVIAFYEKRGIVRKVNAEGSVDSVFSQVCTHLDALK
Sequence of UniProt Q9NWX5 (Q9NWX5 whole entry, looked up): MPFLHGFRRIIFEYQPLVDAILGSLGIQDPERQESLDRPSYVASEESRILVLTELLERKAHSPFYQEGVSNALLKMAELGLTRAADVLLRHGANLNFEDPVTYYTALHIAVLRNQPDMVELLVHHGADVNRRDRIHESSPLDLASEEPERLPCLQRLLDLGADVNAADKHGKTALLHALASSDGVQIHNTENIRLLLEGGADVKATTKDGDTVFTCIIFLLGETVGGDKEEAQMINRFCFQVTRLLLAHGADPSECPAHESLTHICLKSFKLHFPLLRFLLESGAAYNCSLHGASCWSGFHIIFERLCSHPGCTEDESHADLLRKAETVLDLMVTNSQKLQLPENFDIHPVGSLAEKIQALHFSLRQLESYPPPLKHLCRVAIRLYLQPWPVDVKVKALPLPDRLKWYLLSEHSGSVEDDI
Sequence of UniProt P24752 (P24752 whole entry, looked up): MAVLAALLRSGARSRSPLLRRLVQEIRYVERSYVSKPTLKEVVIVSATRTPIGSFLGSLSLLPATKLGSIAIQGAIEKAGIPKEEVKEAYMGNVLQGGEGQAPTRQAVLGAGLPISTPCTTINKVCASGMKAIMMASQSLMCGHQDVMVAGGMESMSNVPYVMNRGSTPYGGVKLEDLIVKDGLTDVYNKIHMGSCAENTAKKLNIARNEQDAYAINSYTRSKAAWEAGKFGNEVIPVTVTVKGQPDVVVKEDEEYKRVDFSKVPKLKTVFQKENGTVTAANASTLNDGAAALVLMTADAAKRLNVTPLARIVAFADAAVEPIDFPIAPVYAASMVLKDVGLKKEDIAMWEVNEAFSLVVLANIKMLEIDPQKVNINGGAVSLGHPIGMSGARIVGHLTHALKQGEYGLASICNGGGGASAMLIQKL
Sequence of UniProt P53396 (P53396 whole entry, looked up): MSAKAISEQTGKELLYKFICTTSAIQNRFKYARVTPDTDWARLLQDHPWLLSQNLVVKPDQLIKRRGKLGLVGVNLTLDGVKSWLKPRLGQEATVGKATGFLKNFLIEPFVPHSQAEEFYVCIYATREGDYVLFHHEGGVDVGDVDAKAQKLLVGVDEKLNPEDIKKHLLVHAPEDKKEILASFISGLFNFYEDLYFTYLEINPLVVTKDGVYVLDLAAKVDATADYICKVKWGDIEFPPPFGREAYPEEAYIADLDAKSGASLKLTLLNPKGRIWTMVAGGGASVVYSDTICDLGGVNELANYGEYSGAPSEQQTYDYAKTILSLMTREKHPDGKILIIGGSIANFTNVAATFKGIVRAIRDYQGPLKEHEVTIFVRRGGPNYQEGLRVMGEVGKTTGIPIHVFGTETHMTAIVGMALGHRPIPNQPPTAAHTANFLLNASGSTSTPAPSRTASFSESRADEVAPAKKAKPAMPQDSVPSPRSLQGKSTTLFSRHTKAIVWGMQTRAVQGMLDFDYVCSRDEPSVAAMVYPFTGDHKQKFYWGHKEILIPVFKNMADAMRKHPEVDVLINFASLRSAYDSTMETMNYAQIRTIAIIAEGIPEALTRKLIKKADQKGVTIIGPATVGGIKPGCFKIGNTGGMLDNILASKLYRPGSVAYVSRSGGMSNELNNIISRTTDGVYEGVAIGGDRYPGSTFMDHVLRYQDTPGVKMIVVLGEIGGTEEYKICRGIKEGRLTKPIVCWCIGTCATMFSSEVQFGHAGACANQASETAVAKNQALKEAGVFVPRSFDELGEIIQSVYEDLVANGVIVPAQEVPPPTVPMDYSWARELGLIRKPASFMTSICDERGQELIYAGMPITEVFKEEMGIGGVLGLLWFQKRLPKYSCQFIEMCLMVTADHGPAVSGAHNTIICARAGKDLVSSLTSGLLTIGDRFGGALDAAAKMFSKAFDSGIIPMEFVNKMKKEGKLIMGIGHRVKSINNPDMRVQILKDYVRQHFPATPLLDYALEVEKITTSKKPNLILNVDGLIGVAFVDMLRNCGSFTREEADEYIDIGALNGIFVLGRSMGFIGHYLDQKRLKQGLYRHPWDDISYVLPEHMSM
Sequence of UniProt P14621 (P14621 whole entry, looked up): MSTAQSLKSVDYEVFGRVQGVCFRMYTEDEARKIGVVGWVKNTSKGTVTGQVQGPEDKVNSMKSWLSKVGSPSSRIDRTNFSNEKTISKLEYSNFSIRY
Sequence of UniProt P55263 (P55263 whole entry, looked up): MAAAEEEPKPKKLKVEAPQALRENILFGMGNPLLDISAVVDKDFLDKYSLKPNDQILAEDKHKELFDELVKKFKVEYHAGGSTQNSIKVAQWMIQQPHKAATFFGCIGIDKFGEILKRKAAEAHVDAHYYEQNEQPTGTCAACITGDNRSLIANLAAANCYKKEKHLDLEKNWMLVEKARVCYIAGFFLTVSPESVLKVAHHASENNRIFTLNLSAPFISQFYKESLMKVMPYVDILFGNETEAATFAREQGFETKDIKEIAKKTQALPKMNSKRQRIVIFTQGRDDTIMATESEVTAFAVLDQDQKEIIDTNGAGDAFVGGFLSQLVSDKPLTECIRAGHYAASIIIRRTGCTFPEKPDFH
Sequence of UniProt P27216 (P27216 whole entry, looked up): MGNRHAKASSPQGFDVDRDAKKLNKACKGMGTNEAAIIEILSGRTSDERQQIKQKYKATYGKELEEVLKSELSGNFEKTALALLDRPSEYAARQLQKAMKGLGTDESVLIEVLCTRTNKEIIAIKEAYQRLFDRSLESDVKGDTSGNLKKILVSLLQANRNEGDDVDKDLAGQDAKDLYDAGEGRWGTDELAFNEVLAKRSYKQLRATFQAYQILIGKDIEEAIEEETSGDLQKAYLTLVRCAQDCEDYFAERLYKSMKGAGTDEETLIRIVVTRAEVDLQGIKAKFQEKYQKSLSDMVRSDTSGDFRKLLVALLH

log2 fold change, inactive:
ACAT1 (UniProt P24752) -0.014, AMD1 (UniProt P17707) 0.499, ACLY (UniProt P53396) -0.018, ANXA13 isoform 2 (UniProt P27216) 0.02, ACOX1 isoform 2 (UniProt Q15067) 0.04, ANAPC7 (UniProt Q9UJX3) 0.007, ARMC6 (UniProt Q6NXE6) -0.006, AKT2 (UniProt P31751) -0.019, ARHGAP21 (UniProt Q5T5U3) -0.041, ARL8A (UniProt Q96BM9) -0.03, ALG13 (UniProt Q9NP73) 0.014, ARHGAP25 isoform 4 (UniProt P42331) -0.038, ABCC5 (UniProt O15440) -0.028, ACYP2 (UniProt P14621) 0.012, ACACB (UniProt O00763) -0.009, ALG8 (UniProt Q9BVK2) -0.008, ARMCX3 (UniProt Q9UH62) -0.024, ASB6 (UniProt Q9NWX5) -0.019, ABCA3 (UniProt Q99758) 0, AK1 (UniProt P00568) -0.001, ADK (UniProt P55263) 0.262, AHCYL1 (UniProt O43865) 0.045, ACIN1 isoform 5 (UniProt Q9UKV3) -0.012
